In the library only some 9% were active in any assay of this set; here they are far more common.
LMNA splice mod: qHTS Assay for Modulators of Lamin A Splicing; Potency, µM (top dose mostly 46.1 µM), most hits filed as inhibitors; AID 1487, 2009; HeLa LMNA splicing GFP/RFP minigene ratio, 48 h; 200,000 tested, 0.01% active; active = well fitted inhibition curve with a large enough effect in the signal ratio, with a control signal flat, not every such curve was filed as active; inconclusive = small, poorly fitted or top-dose-only effect, or effect the other way, or a change in a side signal; the % refers to the signal ratio
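S3 HeLa stable clones carrying a lamin A-EGFP splicing minigene plus DsRed2 were seeded at 600 cells/well in Opti-MEM with 2% FBS, pin-dosed and incubated 48 h at 37°C. Acumen cytometry (488 nm) gave the GFP/RFP total-intensity ratio.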
HPGD inh: qHTS Assay for Inhibitors of HPGD (15-Hydroxyprostaglandin Dehydrogenase) | purified HPGD, NADH fluorescence kinetic, PGE2 substrate | Potency, µM, actives largely listed as inhibitors | 150,000 tested, 4.3% active | AID 894, 2007
Target sequence (P15428 whole entry, looked up): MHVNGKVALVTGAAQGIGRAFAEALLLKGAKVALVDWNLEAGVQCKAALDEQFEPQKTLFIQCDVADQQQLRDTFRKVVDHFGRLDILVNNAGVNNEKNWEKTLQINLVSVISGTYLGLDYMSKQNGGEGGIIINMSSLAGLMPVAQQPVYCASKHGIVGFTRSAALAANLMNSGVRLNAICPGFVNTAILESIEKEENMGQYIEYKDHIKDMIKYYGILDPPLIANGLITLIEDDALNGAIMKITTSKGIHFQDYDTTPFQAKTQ
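NADH formation kinetics: reaction with 30 uM PGE2 and 1 mM NAD+ (final), 20 nM enzyme, Tris-HCl pH 8 with Tween 20, after 15 min compound preincubation at room temperature. Fluorescence change, last versus first of five reads.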
ALDH1A1 block: qHTS Assay for Inhibitors of Aldehyde Dehydrogenase 1 (ALDH1A1). 220,000 tested, 7.3% active. Potency, µM (series often up to 75.3 µM), most hits filed as inhibitors. Purified ALDH1A1, NADH fluorescence, propionaldehyde substrate. Aldehyde dehydrogenase 1A1 (Homo sapiens), P00352. AID 1030, 2008
Target sequence (P00352 whole entry, looked up): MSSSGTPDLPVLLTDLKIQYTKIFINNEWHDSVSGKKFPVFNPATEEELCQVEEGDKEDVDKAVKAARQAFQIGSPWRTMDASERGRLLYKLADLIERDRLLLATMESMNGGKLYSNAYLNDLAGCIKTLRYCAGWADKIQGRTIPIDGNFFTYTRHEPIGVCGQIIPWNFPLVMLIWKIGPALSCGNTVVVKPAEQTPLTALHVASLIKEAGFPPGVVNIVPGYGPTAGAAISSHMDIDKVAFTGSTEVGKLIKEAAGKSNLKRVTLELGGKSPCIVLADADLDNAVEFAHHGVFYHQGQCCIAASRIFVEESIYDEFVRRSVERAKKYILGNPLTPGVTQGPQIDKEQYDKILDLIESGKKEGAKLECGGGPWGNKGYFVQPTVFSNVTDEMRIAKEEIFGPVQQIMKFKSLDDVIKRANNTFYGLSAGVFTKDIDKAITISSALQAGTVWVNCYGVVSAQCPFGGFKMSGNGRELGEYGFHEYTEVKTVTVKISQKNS
IMPase Li cell: qHTS Assay for Identifying the Cell-Membrane Permeable IMPase Inhibitors: Potentiation with Lithium. 210,000 tested, 0.35% active. CHO-M1 cells, IP1 TR-FRET (IP-One), carbachol + lithium. Potency, µM (series often up to 59.4 µM), usual class: inhibitors. AID 1457, 2008; active = well fitted curve in the direction sought with a large enough effect; inconclusive = small, poorly fitted or top-dose-only effect, or another doubt; inactive = no such curve, though single readings can be large; an effect the other way counts as inactive or inconclusive;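 also: IP1 builds up when IMPase is blocked and the TR-FRET signal falls; nearly all actives have a fitted effect of over 50% in size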
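CHO cells stably expressing M1 receptor (2000/well, cultured 16–30 h) treated 30 min at 37C with compound plus low lithium. Cytosolic IP1 by TR-FRET (665/620 ratio and 620 channel) after 10 min lysis; AC50 by Hill fit.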
KinaseGlo FLuc: Counterscreen for Luciferase (Kinase-Glo TM) Inhibition. Kinase-Glo luciferase, ATP luminescence, 8 min. 200,000 tested, 0.28% active. Luciferin 4-monooxygenase (Photuris pensylvanica), Q27757. Potency, µM (titrated, usually from 38.3 µM), usual class: inhibitors; active = well fitted curve in the direction sought with a large enough effect; inconclusive = small, poorly fitted or top-dose-only effect, or another doubt; inactive = no such curve, though single readings can be large; an effect the other way counts as inactive or inconclusive; also: nearly all actives have a fitted effect of over 60% in size
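Compounds were added to a substrate mix at pH 7.2 (50 mM imidazole, 10 uM ATP, within the enzyme's linear range), followed by Kinase-Glo detection reagent; luminescence was measured after 8 minutes at ambient temperature.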
Of the large screens only hits and unclear results are named; the others gave an inactive call. Unless noted, calls follow the shape of the dose curve; as a rule, active = well fitted inhibition curve with a large enough effect (not every such curve was filed as active); inconclusive = small, poorly fitted or top-dose-only effect, or another doubt; inactive = no such curve, though single readings can be large or run the other way.

O=C(CSc1nccn1-c1cccc(Cl)c1)NC1CCCC1	HPGD inh 16µM
c1ccc2c(c1)nc(NC1CCCCC1)c1nncn12	ALDH1A1 block 10µM
C=CCC1(O)CCOc2ccccc21 (centres undefined)	none (no result: LMNA splice mod)
CC(=O)N[C@H](Cc1c[nH]c2ccccc12)C(N)=O	none (no result: LMNA splice mod)
Cc1cccn2c(=O)c(/C=C(\C#N)S(=O)(=O)c3ccccc3)c(N3CCN(C)CC3)nc12	ALDH1A1 block 11µM
COc1ccc2[nH]cc(CCNc3ccnc(-c4ccccc4Cl)n3)c2c1	LMNA splice mod inconclusive, ALDH1A1 block 25.1µM (no result: HPGD inh, KinaseGlo FLuc)
CCOc1ccc(-c2nnn(CC(=O)c3ccc4c(c3)OCCO4)n2)cc1	LMNA splice mod inconclusive, ALDH1A1 block inconclusive
COc1ccccc1-n1nc(C)c(-c2ccccc2)c1N	none (no result: HPGD inh)
COc1ccc(/C=C(/NC(=O)c2cccs2)C(=O)NCc2ccco2)cc1OC	none (no result: LMNA splice mod, HPGD inh)
CCN(CC)C(=O)c1cc(Cl)ccn1	ALDH1A1 block 32µM (no result: LMNA splice mod, HPGD inh)
COc1ccc(OC)c(NC(=O)C2=C(C)C(=O)OC23CCCCCC3)c1	none (no result: HPGD inh, ALDH1A1 block, IMPase Li cell, KinaseGlo FLuc)
COc1ccc(C)cc1NS(=O)(=O)c1ccc(NS(=O)(=O)c2ccc(NC(C)=O)cc2)cc1	ALDH1A1 block 22.4µM
O=C(O)CSCc1c(F)cccc1Cl	none
Cc1cccc(CN2CCc3c(OCC(=O)N4CCCc5ccccc54)cccc3C2=O)c1	LMNA splice mod inconclusive, ALDH1A1 block 15.8µM
CN(C)c1ccc(C(=C2C=CC(=[N+](C)C)C=C2)c2c(O)c(S(=O)(=O)O)cc3cc(S(=O)(=O)O)ccc23)cc1	ALDH1A1 block 3.55µM, KinaseGlo FLuc inconclusive (no result: LMNA splice mod)
N#C/C(=C\c1ccc(O)c(O)c1)C(=O)c1ccc(O)c(O)c1	LMNA splice mod inconclusive, HPGD inh 7.9µM, ALDH1A1 block inconclusive
COc1ccccc1NC(=O)c1c(C)cc(C)nc1SCC(=O)c1ccc(Cl)cc1	none (no result: HPGD inh, ALDH1A1 block, IMPase Li cell, KinaseGlo FLuc)
Cc1cc(NC(=O)c2ccc3c(c2)OCO3)ccc1NC(=O)c1ccco1	KinaseGlo FLuc 11µM
Cn1c(-c2sccc2OCc2ccc(Cl)cc2Cl)n[nH]c1=S	ALDH1A1 block 32µM (no result: HPGD inh)
CCCNC(=O)c1ccc2c(c1)ncn2-c1cc(C)cc(C)c1	none (no result: LMNA splice mod, HPGD inh)
Cc1ccc(SCC(=O)NN=C2CCN(C)CC2)cc1	ALDH1A1 block inconclusive (no result: LMNA splice mod, HPGD inh)
CCN(CC)CCNC(=O)CN1C(=O)CSc2ccc(S(=O)(=O)N3CCOCC3)cc21	none (no result: HPGD inh, ALDH1A1 block, IMPase Li cell, KinaseGlo FLuc)
CCOC(=O)c1ccc(NC(=O)CC2NCCNC2=O)cc1 (centres undefined)	IMPase Li cell inconclusive
CN1/C(=C\C(=S)NC(=O)c2cccc(Br)c2)C(C)(C)c2ccccc21	LMNA splice mod inconclusive, ALDH1A1 block 1µM (no result: HPGD inh, IMPase Li cell, KinaseGlo FLuc)
Cc1ccc(-c2nc(N)s[n+]2-c2ccccc2)cc1	HPGD inh 2.2µM, ALDH1A1 block 7.1µM, KinaseGlo FLuc inconclusive
Cc1[nH]c2ccccc2c1C(=O)C(=O)N1CCN(C(=O)c2ccco2)CC1	ALDH1A1 block 6.3µM (no result: LMNA splice mod, HPGD inh)
O=[N+]([O-])c1ccc2nc(-c3ccc(OC(F)F)cc3)cn2c1	none (no result: LMNA splice mod, HPGD inh)
O=c1c(Cl)c(Cl)cnn1-c1ccccc1	ALDH1A1 block 13µM
O=C(CSc1ccc2c(c1)OCCO2)Nc1cccnc1	none (no result: HPGD inh)
CC(C)=C1C2CCC1C1C(=O)N(c3ccc4c(c3)OCO4)C(=O)C21 (centres undefined)	none
CCN(CC)S(=O)(=O)c1ccc2oc(C(=O)N3CCc4ccccc4C3)c(C)c2c1	LMNA splice mod inconclusive, HPGD inh 28µM, ALDH1A1 block inconclusive
O=C(COc1ccc2ccccc2c1Br)NNC(=O)Nc1ccccc1	IMPase Li cell 11µM
CC(=O)N1CCN(C)CC1	none (no result: LMNA splice mod)
O=C(CN(c1ccc(Cl)cc1)S(=O)(=O)c1ccc(Cl)c([N+](=O)[O-])c1)NCCc1ccccc1	ALDH1A1 block 25µM (no result: LMNA splice mod, HPGD inh)
Cc1[nH]c2ccccc2c1C(=O)CSc1n[nH]c(N)n1	none (no result: LMNA splice mod, HPGD inh)
CCOC(=O)CSC1=NC(=O)/C(=C/c2ccc(OC)cc2)S1	HPGD inh 13µM, ALDH1A1 block inconclusive
O=C(Nc1ccc2c(c1)OCCO2)c1ccc(NC(=O)C2CCCO2)cc1 (centres undefined)	LMNA splice mod inconclusive, ALDH1A1 block inconclusive
Oc1ccccc1-c1nc(NCC2CCCO2)c2ccccc2n1 (centres undefined)	LMNA splice mod inconclusive, ALDH1A1 block inconclusive
COc1ccccc1C1CCN(c2cc(O)ccc2[N+](=O)[O-])CC1	none (no result: LMNA splice mod, HPGD inh, IMPase Li cell, KinaseGlo FLuc)
COc1ccc(-n2c(C)nc3cc(C(=O)N4CCOCC4)ccc32)cc1	HPGD inh 2.2µM, ALDH1A1 block inconclusive
Cc1cc(C)cc(OC2CCCCC2NS(=O)(=O)c2ccccc2)c1 (centres undefined)	ALDH1A1 block 12.6µM
C[C@@]12CCC[C@H]1C1CC[C@H]3C[C@H](O)CC[C@]3(C)C1CC2 (some centres undefined)	none (no result: LMNA splice mod, HPGD inh, KinaseGlo FLuc)
c1csc(-c2cn3ccc4ccccc4c3n2)c1	ALDH1A1 block 5.01µM (no result: LMNA splice mod, HPGD inh)
CC(OCC(O)CN(C)Cc1nc2ccccc2c(=O)[nH]1)c1ccc(Cl)cc1 (centres undefined)	LMNA splice mod inconclusive (no result: HPGD inh)
Cc1cnc(NC(=O)c2cc3c(C)nn(Cc4ccccc4Cl)c3s2)s1	HPGD inh inconclusive, ALDH1A1 block inconclusive, IMPase Li cell inconclusive
Cc1ccc(-n2nc(C)c3c2OC(N)=C(C#N)C3c2ccncc2)cc1 (centres undefined)	ALDH1A1 block inconclusive
CC(=O)c1sc(NC(=O)COc2ccc(Cl)cc2Cl)nc1C	ALDH1A1 block 11.2µM, IMPase Li cell 10µM (no result: LMNA splice mod, HPGD inh)
CCOc1ccc2nc(NS(C)(=O)=O)sc2c1	HPGD inh 28.2µM, ALDH1A1 block inconclusive
CN(Cc1ccccc1)C(=O)c1nn2cccnc2c1Cl	ALDH1A1 block inconclusive (no result: LMNA splice mod, HPGD inh)
O=C(NC(=S)Nc1ccc(NC(=O)c2cccs2)cc1)c1cc2ccccc2o1	none
CCNC(=S)N=Nc1c(O)[nH]c2ccc([N+](=O)[O-])cc12	none (no result: HPGD inh)
Cc1ccc(C)c(-n2c(-c3ccc4c(c3)OCO4)n[nH]c2=S)c1	HPGD inh inconclusive, ALDH1A1 block inconclusive
Cc1csc(SCC(=O)Nc2cc(S(=O)(=O)N3CCCC3)ccc2Cl)n1	ALDH1A1 block 1.3µM
CCOc1ccc(N(Cc2nnc3n2CCCCC3)C(=O)Nc2cccc(C)c2)cc1	none (no result: HPGD inh)
Cc1ccc(O)c(C(=O)c2cnc3c(c2)CN(CCC(C)C)C(=O)N3)c1	LMNA splice mod inconclusive, ALDH1A1 block inconclusive
COc1cc(/C=N/NC(=O)c2ccc(F)cc2)ccc1OC(=O)c1ccco1	none
O=C(O)COc1ccccc1/C=C1\SC(=S)N(/N=C/c2ccccc2O)C1=O	HPGD inh 8.91µM, ALDH1A1 block inconclusive
CC1CCCC(C)N1/N=C/c1ccc(N(C)C)cc1 (centres undefined)	ALDH1A1 block 4µM (no result: HPGD inh)
O=[N+]([O-])c1ccc(NC(=S)N2CCN(c3ccc(F)cc3)CC2)cc1	none
CC(C)[C@H](NS(=O)(=O)c1ccccc1)C(=O)OCC(=O)NC(=O)c1cccn1C	ALDH1A1 block 12.6µM, KinaseGlo FLuc inconclusive
CCC(C)(C)c1ccc(OCCCC[n+]2cccc(C)c2)c(C(C)(C)CC)c1	none (no result: LMNA splice mod, HPGD inh)
CCn1c(CNc2ccc(F)cc2)nnc1SCC(=O)OC1CCCCC1	HPGD inh 15.8µM, ALDH1A1 block inconclusive
COc1ccc(OC)c(-n2nnnc2SCC(=O)NCCc2ccccc2)c1	ALDH1A1 block 1.3µM
CCC(=O)Nc1ccc(Nc2ccccc2)cc1	none
O=C(CSc1nc2ccccc2n1S(=O)(=O)c1cccc([N+](=O)[O-])c1)NCCc1ccccc1	HPGD inh inconclusive
O=C(NC(=S)Nc1nc(-c2cccc3ccccc23)cs1)c1cc2ccccc2o1	ALDH1A1 block 20µM
O=C(CSc1ncn(-c2ccccc2)n1)Nc1nc2ccccc2s1	HPGD inh 22µM, ALDH1A1 block 13µM

Screens as filed in PubChem.
